Only some compounds are listed: those with a hit (about 3.2% of all), similar ones and a draw of the others.
GSIS activator: primary screen for activators of insulin secretion dependent on glucose, INS-1E cells, GLuc reporter luminescence; activation, % at 16.6 µM; INS-1E GLuc reporter insulin secretion, 2-3 h; actives 0.61% (n = 370,000);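 active = lowest replicate activation of at least 40%, so every replicate reaches that level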
PGC1a acetyl inh: PGC1a acetylation modulation, inhibitor mode; U2OS PGC1a acetylation, AlphaScreen anti-acetyl-lysine; with virally co-expressed GCN5 acetyltransferase; inhibition, % at 15.6 µM; actives 0.17% (n = 350,000);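 active = every replicate shows inhibition of at least 40%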
rRNA inh HTS: inhibitors of bacterial rRNA selective over humanized ribosomes; E. coli WT GFP vs humanized-ribosome RFP mutants, fluorescence, 24 h; hits give low values; DMSO median 0, no signal -100; GFP signal change (wild-type ribosome), % (test concentration not listed); actives 1.6% (n = 350,000); AID 720706;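 active = significant combined selectivity score with lowered wild-type GFP, culture density cut under 30%, mutant RFP and density less affected; inactive = any of these conditions unmet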
ERAP1 inh: blocks human ERAP1 aminopeptidase activity | recombinant ERAP1, Leu-AMC fluorescence, 60 min | inhibition, % at 10.7 µM | actives 0.15% (n = 340,000);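 active = mean replicate inhibition of at least 30%, or all replicates individually reaching that 30% level; inactive = mean below 30% and not every replicate reaching it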
Target sequence (Q9NZ08 whole entry, looked up): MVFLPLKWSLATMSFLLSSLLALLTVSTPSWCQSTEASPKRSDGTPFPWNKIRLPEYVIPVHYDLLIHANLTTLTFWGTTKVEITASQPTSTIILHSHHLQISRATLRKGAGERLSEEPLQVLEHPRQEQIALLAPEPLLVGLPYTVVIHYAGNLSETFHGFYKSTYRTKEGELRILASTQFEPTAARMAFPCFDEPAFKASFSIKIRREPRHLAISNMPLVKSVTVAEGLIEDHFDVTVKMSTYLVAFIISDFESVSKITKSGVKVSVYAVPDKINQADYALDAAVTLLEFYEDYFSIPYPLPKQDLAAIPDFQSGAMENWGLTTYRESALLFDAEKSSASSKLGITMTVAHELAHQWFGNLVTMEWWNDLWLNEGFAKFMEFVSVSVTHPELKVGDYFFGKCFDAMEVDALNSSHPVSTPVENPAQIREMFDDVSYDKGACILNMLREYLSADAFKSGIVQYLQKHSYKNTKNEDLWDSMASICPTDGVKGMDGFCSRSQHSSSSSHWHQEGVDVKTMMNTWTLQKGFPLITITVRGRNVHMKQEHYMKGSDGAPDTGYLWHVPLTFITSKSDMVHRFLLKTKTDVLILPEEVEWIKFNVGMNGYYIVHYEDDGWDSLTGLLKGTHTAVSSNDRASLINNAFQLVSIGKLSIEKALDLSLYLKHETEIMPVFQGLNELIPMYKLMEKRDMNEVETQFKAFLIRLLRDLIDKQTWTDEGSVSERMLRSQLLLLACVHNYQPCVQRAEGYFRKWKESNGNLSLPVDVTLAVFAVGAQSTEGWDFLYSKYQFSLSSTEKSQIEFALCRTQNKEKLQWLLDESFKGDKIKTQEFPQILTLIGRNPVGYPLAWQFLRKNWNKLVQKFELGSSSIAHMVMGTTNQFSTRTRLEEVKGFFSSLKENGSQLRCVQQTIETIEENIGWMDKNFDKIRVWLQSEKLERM
DENV2 CPE rescue: inhibitors of DENV2 cytopathic effect; DENV2-infected cells, cytopathic effect rescue, plate reader; CPE inhibition, % at 9.99 µM; actives 1.7% (n = 350,000); in the data active = CPE inhibition above about 20%, passing the limit was not always enough; tested in BHK-21 cells
CaV13 FRET inh: Disruptors of the CACNA1D IQ motif to Ca2+-dependent inactivation inhibitor domain association, primary screening, Förster resonance energy transfer in intact living …; HEK cells, CFP/YFP FRET ICDI-IQ, plate reader, 10 min; percent FRET-ratio fall versus neutral wells; inhibition, % at 12.3 µM; actives 0.098% (n = 340,000);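 active = mean replicate inhibition of at least 30% and at least 1% of replicates passing that level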
Of the large screens only hits and unclear results are named; the others gave an inactive call; ! = repeats disagree.

CC(C)Cn1nc(C(=O)Nc2cccc(S(=O)(=O)N3CCCC3)c2)c2ccccc2c1=O	none (no result: PGC1a acetyl inh)
O=[N+]([O-])c1ccc(NC(=S)N2CCc3ccccc32)cc1	rRNA inh HTS -19 (no result: PGC1a acetyl inh, CaV13 FRET inh)
CCC(=O)N(C)C[C@@H]1Oc2ncc(C#Cc3ccncc3)cc2C(=O)N([C@@H](C)CO)C[C@@H]1C	ERAP1 inh 36 (no result: CaV13 FRET inh)
CCNC(=O)/C(C#N)=C/c1c(N(Cc2ccccc2)Cc2ccccc2)nc2ccccn2c1=O	rRNA inh HTS -18 (no result: PGC1a acetyl inh, DENV2 CPE rescue)
C/C(=N\NC(=S)NC1CCCCC1)c1c(F)cccc1F	none (no result: PGC1a acetyl inh)
N#C/C(=N\Nc1ccc([N+](=O)[O-])cc1)C(=N)N1CCOCC1	none (no result: PGC1a acetyl inh)
O=C(Nc1ccccc1F)N1CCCCN2[C@H](CO)[C@H](c3ccc(-c4cccnc4)cc3)[C@H]2C1	DENV2 CPE rescue 26.9 (no result: CaV13 FRET inh)
CCCOc1ccccc1OCC(=O)Nc1ccc(S(=O)(=O)N2CCCC2)cc1	none (no result: PGC1a acetyl inh, CaV13 FRET inh)
CCOc1ccc(CCNC(=O)COC(=O)c2nc3nc(C)cc(C)n3n2)cc1OCC	GSIS activator 45.2 (no result: rRNA inh HTS, ERAP1 inh, DENV2 CPE rescue)
O=C(Nc1ccc(Cl)cc1)N1C[C@@H]2[C@H](c3ccccc31)[C@@H](CO)N2C(=O)c1ccccn1	rRNA inh HTS -25 (no result: ERAP1 inh, DENV2 CPE rescue, CaV13 FRET inh)
CSc1cccc(N2CC(C(=O)NCCN3C(=O)S/C(=C\c4cccnc4)C3=O)CC2=O)c1 (stereo not given)	PGC1a acetyl inh 75.2
C[C@@H]1CN([C@@H](C)CO)C(=O)c2cc(NC(=O)Cc3ccccc3)ccc2O[C@@H](C)CCCCO[C@@H]1CN(C)CC1CCCCC1	DENV2 CPE rescue 25.7 (no result: CaV13 FRET inh)
O=C(COC(=O)Cn1cnc2ccccc21)NCCc1ccc(Cl)cc1	none (no result: GSIS activator, rRNA inh HTS, ERAP1 inh, DENV2 CPE rescue)
Cc1noc(C)c1NC(=O)Nc1ccc2c(c1)CC(=O)N([C@H](C)CO)C[C@@H](C)[C@H](CN(C)Cc1ccncc1)O2	DENV2 CPE rescue inconclusive (no result: CaV13 FRET inh)
C[C@@H]1CCCCO[C@H](CN(C)CC2CCCCC2)[C@@H](C)CN([C@H](C)CO)C(=O)c2cc(NC(=O)Nc3ccc(F)cc3)ccc2O1	none (no result: CaV13 FRET inh)
O=C(c1ccc(-c2ccccc2)c(F)c1)C1CCCN(CCCn2cccn2)C1 (stereo not given)	rRNA inh HTS -22
C[C@H]1CN(C)C(=O)c2cc(N(C)C)ccc2O[C@@H]1CN(C)C	none (no result: PGC1a acetyl inh, ERAP1 inh, DENV2 CPE rescue, CaV13 FRET inh)
O=S(=O)(Nc1ccc(N2CCCCC2)cc1)c1ccc(F)cc1	rRNA inh HTS -36
COc1ccc(N2CCN(C(=O)c3nc4nc(C)cc(C)n4n3)CC2)cc1	none
CN(C)S(=O)(=O)Nc1cc(Cl)cc(Cl)c1	rRNA inh HTS -37
COc1ccc(CC(=O)OCC(=O)N2CCCc3ccccc32)cc1OC	GSIS activator 111
COc1ccc(CN(C)C[C@@H]2Oc3ccc(NS(=O)(=O)c4cccs4)cc3C(=O)N([C@H](C)CO)C[C@H]2C)cc1	DENV2 CPE rescue 31 (no result: CaV13 FRET inh)
CCCNC(=O)N1CC2(CCN(C(=O)c3cccnc3)CC2)c2c([nH]c3cc(OC)ccc23)[C@H]1CO	none (no result: PGC1a acetyl inh, CaV13 FRET inh)
C[C@@H]1CN([C@H](C)CO)S(=O)(=O)c2ccc(C#C[C@@H](C)O)cc2O[C@H]1CN(C)C(=O)CN(C)C	none (no result: CaV13 FRET inh)
C[C@H]1CCC[C@]2(O[C@H](CCO)C[C@H](O)[C@H]2O)O1	none
Cc1ccc(S(=O)(=O)Nc2ccc3c(c2)C(=O)N([C@H](C)CO)C[C@@H](C)[C@H](CN(C)C(=O)Nc2ccc(C(F)(F)F)cc2)O3)cc1	none (no result: CaV13 FRET inh)
C[C@@H]1CN([C@@H](C)CO)S(=O)(=O)c2ccc(-c3cccnc3)cc2O[C@@H]1CN(C)C	none (no result: CaV13 FRET inh)
CC(C)C[C@@H]1COc2cc(NCCO)ccc2S(=O)(=O)N1	DENV2 CPE rescue 59 (no result: PGC1a acetyl inh)
Cc1ccccc1-c1nc2c(s1)CCc1onc(-c3ccc(Cl)cc3)c1-2	DENV2 CPE rescue 104.6 (no result: PGC1a acetyl inh)

High-throughput results: PubChem BioAssay, Broad Institute
